The campaign covered roughly 5,500 compounds. About 2,000 (36%) were called active. Another 18% or so got no clear call; they are omitted. No stated cut-off is given here; in the data, active means normalized growth mostly below about 0.91 (no sharp cut-off); inconclusive means no clear call, values can overlap the other calls; inactive means mostly above about 0.92. This is one part of the list.
Assay: chemical genetic growth profiling, strain panel (AID 1159580);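 further: tested at 20 µM; growth read once vehicle control cultures reached saturation at 30 °C; 1 = growth at the plate median or of vehicle wells; lower values mean less growth of the strain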
Settings: growth OD
[1] = S. cerevisiae deletion strains, locus YCL061C, strain MRC1, hits give low values
[2] = S. cerevisiae deletion strains, locus YHR030C, strain SLT2, hits give low values
[3] = S. cerevisiae deletion strains, locus YJL187C, strain SWE1, hits give low values

Measured: normalized growth

O=C1NC(c2ccccc2Cl)Nc2ccccc21 (stereo not drawn)
inactive: S. cerevisiae deletion strains, locus YAL013W, strain DEP1, hits give low values 0.997 | S. cerevisiae deletion strains, locus YBR229C, strain ROT2, hits give low values 1 | [1] 0.992 | S. cerevisiae deletion strains, locus YDL101C, strain DUN1, hits give low values 1.01 | S. cerevisiae deletion strains, locus YDL134C, strain PPH21, hits give low values 1.01 | S. cerevisiae deletion strains, locus YDR150W, strain NUM1, hits give low values 0.998 | S. cerevisiae deletion strains, locus YEL061C, strain CIN8, hits give low values 0.981 | S. cerevisiae deletion strains, locus YGR078C, strain PAC10, hits give low values 0.997 | [2] 1.04 | S. cerevisiae deletion strains, locus YHR087W, strain rtc3, hits give low values 0.998 | [3] 0.993 | S. cerevisiae deletion strains, locus YJR043C, strain POL32, hits give low values 1.02 | S. cerevisiae deletion strains, locus YJR075W, strain HOC1, hits give low values 0.97 | S. cerevisiae deletion strains, locus YLR039C, strain RIC1, hits give low values 0.973 | S. cerevisiae deletion strains, locus YLR058C, strain SHM2 (second series), hits give low values 1 | S. cerevisiae deletion strains, locus YLR085C, strain ARP6, hits give low values 0.951 | S. cerevisiae deletion strains, locus YLR262C, strain YPT6, hits give low values 0.977 | S. cerevisiae deletion strains, locus YML094W, strain GIM5, hits give low values 0.989 | S. cerevisiae deletion strains, locus YMR219W, strain ESC1, hits give low values 1 | S. cerevisiae deletion strains, locus YMR263W, strain SAP30, hits give low values 1.01 | S. cerevisiae deletion strains, locus YNL153C, strain GIM3, hits give low values 1 | S. cerevisiae deletion strains, locus YNL298W, strain CLA4 (second series), hits give low values 0.997 | S. cerevisiae deletion strains, locus YNL322C, strain KRE1, hits give low values 0.99 | S. cerevisiae deletion strains, locus YNR030W, strain Alg12, hits give low values 0.984 | S. cerevisiae deletion strains, locus YPL055C, strain LGE1, hits give low values 1.03 | S. cerevisiae deletion strains, locus YPL241C, strain CIN2, hits give low values 0.981 | S. cerevisiae deletion strains, locus YPR135W, strain CTF4, hits give low values 1.05 | S. cerevisiae strains, strain wild type, hits give low values 1.01

CC[C@]12C=CCN3CC[C@@]4(c5ccc(OC)cc5N(C)C4[C@@](O)(C(=O)OC)[C@@H]1OC(C)=O)[C@@H]32 (stereo partly drawn)
inactive: S. cerevisiae deletion strains, locus YAL021C, strain ccr4, hits give low values 1.01 | S. cerevisiae deletion strains, locus YAL026C, strain drs2, hits give low values 0.993 | S. cerevisiae deletion strains, locus YAL030W, strain snc1, hits give low values 1.02 | S. cerevisiae deletion strains, locus YBL061C, strain skt5, hits give low values 1.01 | S. cerevisiae deletion strains, locus YBR009C, strain hhf1, hits give low values 1.01 | S. cerevisiae deletion strains, locus YBR023C, strain chs3, hits give low values 1.01 | S. cerevisiae deletion strains, locus YBR171W, strain sec66, hits give low values 0.995 | S. cerevisiae deletion strains, locus YBR231C, strain swc5, hits give low values 0.996 | S. cerevisiae deletion strains, locus YBR279W, strain paf1, hits give low values 1 | S. cerevisiae deletion strains, locus YCL011C, strain gbp2, hits give low values 1.02 | S. cerevisiae deletion strains, locus YCL016C, strain dcc1, hits give low values 0.988 | [1] 1.01 | S. cerevisiae deletion strains, locus YCL069W, strain vba3, hits give low values 1 | S. cerevisiae deletion strains, locus YCR088W, strain abp1, hits give low values 1 | S. cerevisiae deletion strains, locus YDL005C, strain med2, hits give low values 0.992 | S. cerevisiae deletion strains, locus YDL040C, strain nat1, hits give low values 1.02 | S. cerevisiae deletion strains, locus YDR001C, strain nth1, hits give low values 1.02 | S. cerevisiae deletion strains, locus YDR069C, strain doa4, hits give low values 0.989 | S. cerevisiae deletion strains, locus YDR137W, strain rgp1, hits give low values 0.949 | S. cerevisiae deletion strains, locus YDR159W, strain sac3, hits give low values 1 | S. cerevisiae deletion strains, locus YDR195W, strain ref2 1.01 | S. cerevisiae deletion strains, locus YDR297W, strain sur2, hits give low values 0.996 | S. cerevisiae deletion strains, locus YDR334W, strain swr1, hits give low values 1.04 | S. cerevisiae deletion strains, locus YDR335W, strain msn5, hits give low values 1.01 | S. cerevisiae deletion strains, locus YDR392W, strain spt3, hits give low values 0.943 | S. cerevisiae deletion strains, locus YEL003W, strain gim4, hits give low values 1 | S. cerevisiae deletion strains, locus YEL037C, strain rad23, hits give low values 1 | S. cerevisiae deletion strains, locus YEL061C, strain CIN8 (second series), hits give low values 1.02 | S. cerevisiae deletion strains, locus YER015W, strain faa2, hits give low values 1.01 | S. cerevisiae deletion strains, locus YER016W, strain bim1, hits give low values 0.993 | S. cerevisiae deletion strains, locus YER111C, strain swi4, hits give low values 0.981 | S. cerevisiae deletion strains, locus YER155C, strain BEM2 (second series), hits give low values 0.973 | S. cerevisiae deletion strains, locus YFR010W, strain ubp6, hits give low values 1 | S. cerevisiae deletion strains, locus YGL167C, strain pmr1, hits give low values 0.992 | S. cerevisiae deletion strains, locus YGL173C, strain kem1, hits give low values 0.998 | S. cerevisiae deletion strains, locus YGL227W, strain vid30, hits give low values 0.989 | S. cerevisiae deletion strains, locus YGL240W, strain doc1, hits give low values 1 | S. cerevisiae deletion strains, locus YGL253W, strain hxk2, hits give low values 1.03 | S. cerevisiae deletion strains, locus YHR013C, strain ard1, hits give low values 0.966 | S. cerevisiae deletion strains, locus YHR027C, strain rpn1, hits give low values 1.01 | [2] 0.912 | S. cerevisiae deletion strains, locus YHR079C, strain IRE1, hits give low values 0.924 | S. cerevisiae deletion strains, locus YHR142W, strain chs7, hits give low values 1.04 | S. cerevisiae deletion strains, locus YJL092W, strain hpr5, hits give low values 1.01 | S. cerevisiae deletion strains, locus YJL095W, strain BCK1 (second series), hits give low values 1 | S. cerevisiae deletion strains, locus YJL095W, strain BCK1, hits give low values 0.983 | S. cerevisiae deletion strains, locus YJL115W, strain asf1, hits give low values 0.999 | S. cerevisiae deletion strains, locus YJL129C, strain trk1, hits give low values 1.02 | S. cerevisiae deletion strains, locus YJL154C, strain vps35, hits give low values 0.992 | S. cerevisiae deletion strains, locus YJL164C, strain tpk1, hits give low values 1.01 | S. cerevisiae deletion strains, locus YJL166W, strain qcr8, hits give low values 1.01 | [3] 1 | S. cerevisiae deletion strains, locus YJR066W, strain TOR1, hits give low values 0.909 | S. cerevisiae deletion strains, locus YKL160W, strain elf1, hits give low values 0.995 | S. cerevisiae deletion strains, locus YKR026C, strain gcn3, hits give low values 1.01 | S. cerevisiae deletion strains, locus YKR091W, strain srl3, hits give low values 0.992 | S. cerevisiae deletion strains, locus YLL001W, strain dnm1, hits give low values 0.997 | S. cerevisiae deletion strains, locus YLL026W, hits give low values 0.992 | S. cerevisiae deletion strains, locus YLL041C, strain sdh2, hits give low values 1.01 | S. cerevisiae deletion strains, locus YLR027C, strain aat2, hits give low values 1.01 | S. cerevisiae deletion strains, locus YLR113W, strain HOG1, hits give low values 0.942 | S. cerevisiae deletion strains, locus YLR221C, strain rsa3, hits give low values 0.999 | S. cerevisiae deletion strains, locus YLR258W, strain gsy2, hits give low values 1.01 | S. cerevisiae deletion strains, locus YLR262C, strain YPT6 (second series), hits give low values 0.927 | S. cerevisiae deletion strains, locus YLR320W, strain mms22, hits give low values 0.97 | S. cerevisiae deletion strains, locus YLR342W, strain FKS1, hits give low values 0.965 | S. cerevisiae deletion strains, locus YLR357W, strain rsc2, hits give low values 1.02 | S. cerevisiae deletion strains, locus YLR370C, strain arc18, hits give low values 1.01 | S. cerevisiae deletion strains, locus YLR384C, strain iki3, hits give low values 1.01 | S. cerevisiae deletion strains, locus YML120C, strain ndi1, hits give low values 0.994 | S. cerevisiae deletion strains, locus YMR058W, strain fet3, hits give low values 1.04 | S. cerevisiae deletion strains, locus YMR125W, strain sto1, hits give low values 1.03 | S. cerevisiae deletion strains, locus YMR129W, hits give low values 1 | S. cerevisiae deletion strains, locus YMR205C, strain PFK2, hits give low values 1.01 | S. cerevisiae deletion strains, locus YMR231W, strain pep5, hits give low values 0.993 | S. cerevisiae deletion strains, locus YNL071W, strain lat1, hits give low values 0.985 | S. cerevisiae deletion strains, locus YNL183C, strain NPR1, hits give low values 0.961 | S. cerevisiae deletion strains, locus YNL209W, strain ssb2, hits give low values 1.01 | S. cerevisiae deletion strains, locus YNL248C, strain rpa49, hits give low values 0.982 | S. cerevisiae deletion strains, locus YNL322C, strain KRE1 (second series), hits give low values 0.987 | S. cerevisiae deletion strains, locus YNR049C, strain mso1, hits give low values 1.01 | S. cerevisiae deletion strains, locus YOR001W, strain rrp6, hits give low values 1.01 | S. cerevisiae deletion strains, locus YOR070C, strain gyp1, hits give low values 1 | S. cerevisiae deletion strains, locus YOR080W, strain dia2, hits give low values 1 | S. cerevisiae deletion strains, locus YOR083W, strain WHI5, hits give low values 0.934 | S. cerevisiae deletion strains, locus YOR106W, strain vam3, hits give low values 0.994 | S. cerevisiae deletion strains, locus YOR231W, strain MKK1, hits give low values 0.928 | S. cerevisiae deletion strains, locus YOR265W, strain rbl2, hits give low values 1.01 | S. cerevisiae deletion strains, locus YOR270C, strain vph1, hits give low values 0.934 | S. cerevisiae deletion strains, locus YOR290C, strain snf2, hits give low values 0.999 | S. cerevisiae deletion strains, locus YPL051W, strain arl3, hits give low values 0.984 | S. cerevisiae deletion strains, locus YPL078C, strain atp4, hits give low values 0.989 | S. cerevisiae deletion strains, locus YPL106C, strain sse1, hits give low values 0.988 | S. cerevisiae deletion strains, locus YPL240C, strain hsp82, hits give low values 1 | S. cerevisiae deletion strains, locus YPL256C, strain CLN2, hits give low values 0.923
